The text below walks through data of PubChem BioAssay (NCI).

Compounds without any hit were thinned out: in the full panel of roughly 83,000, 20% have a hit.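 Plates (96-well) were seeded with cells, treated with compound at one concentration, and incubated for 48 hours before percent growth was determined.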 A number with no mark means an inactive call. The source made the active and inactive calls. How the source made its calls: active means growth percent below 10; inactive means the rest.

Test in all cases: NCI-60 one-dose screen, 48 h (100 = growth as untreated, 0 = no growth, -100 = all killed)
Holding throughout (settings): 10 µM unless noted

Experiment [1] concerns NCI-H23 lung.
Experiment [2] concerns NCI-H226 lung.
For experiment [3], the system named is HOP-62 NSCLC.
Experiment [4] deals with NCI-H460 lung.
Experiment [5] relates to HOP-92 NSCLC.
Experiment [6] has as its system A549/ATCC NSCLC.
For experiment [7], the system named is 786-0 renal.
The subject of experiment [8] is COLO 205 colon.
Experiment [9] concerns DU-145 prostate.
In experiment [10] the test system is K-562 leukemia.
Experiment [11] deals with MALME-3M melanoma.
The test system of experiment [12] is MDA-MB-231 breast.
In experiment [13] the test system is RXF 393 renal.
In experiment [14] the test system is SF-268 CNS.
For experiment [15], the system named is SF-295 CNS.
Experiment [16] has as its system SF-539 CNS.
The test system of experiment [17] is UACC-257 melanoma.
The subject of experiment [18] is M14 melanoma.
Experiment [19] deals with NCI-H522 lung.

`CCCCc1ccc2nc(NC(=O)OC)[nH]c2c1`: the growth is 14.1% in [1]; 63.4% in experiment [2]; 24.2% in [3]; 2.11% (active) in experiment [4]; 60.7% in experiment [5]; 18.4% in experiment [6]. For the same compound, the growth in [7] was 16.5%; in [8], -45.8% (active); in experiment [9], -2.08% (active); in experiment [10], -20.4% (active); in experiment [11], 48.1%; in experiment [12], 13%. The growth is 20.9% in experiment [13]; 28.8% in [14]; -5.83% (active) in experiment [15]; -51.1% (active) in experiment [16]; 69% in experiment [17]; 8.08% (active) in experiment [18].

On to `S=c1nc(-c2ccccn2)c(-c2ccccn2)n[nH]1`, for which the growth in [1] was 100%; in experiment [2] it was 101%; in experiment [3], 110%; in experiment [4] it was 112%; in [5] it was 66.2%; in [19], 82.7%. Further, the growth is 105% in experiment [6]; 98.4% in [7]; 115% in experiment [8]; 103% in experiment [9]; 105% in experiment [10]; 89.6% in [11]. The growth was 118% in experiment [12]; 118% in experiment [13]; 102% in experiment [14]; 111% in experiment [16]; 107% in experiment [17]; 98.3% in experiment [18].

On to `CC(c1ccccc1)N1C(=O)CSC1=S` (stereo not drawn), for which the growth in [1] is 51.2%; in experiment [2] it was 83.2%; in experiment [3], 59.2%; in experiment [4], 0.475% (active); in experiment [5], 47.5%; in experiment [19], -14.2% (active). In addition, the growth is 78.8% in experiment [6]; 21.2% in experiment [7]; 1.28% (active) in [8]; 26.9% in experiment [9]; 5.61% (active) in experiment [10]; 79.3% in experiment [11]. The growth was 29.9% in [12]; -25% (active) in experiment [13]; 24.9% in [14]; 101% in experiment [15]; -59.7% (active) in [16]; 55.3% in experiment [17]. Moreover, in experiment [18], the growth is 28.7%.

Regarding `COC(CCCl)c1ccc(Cl)cc1` (stereo not drawn), the growth in experiment [1] was 107%; in experiment [2], 101%; in [3], 114%; in experiment [4] it was 107%; in [5] it was 121%; in [19], 74.6%. Besides, the growth was 95.4% in experiment [6]; 100% in experiment [7]; 111% in experiment [8]; 111% in [9]; 89% in experiment [10]; 98.9% in experiment [11]. In addition, the growth was 119% in experiment [12]; 113% in [13]; 110% in experiment [14]; 112% in experiment [15]; 101% in [16]; 78% in experiment [17]. In addition, the growth in [18] was 101%.

Take `CC(C)=CCC[C@@H](C)[C@H]1CC[C@@]2(C)C3=C(CC[C@]12C)[C@@]1(C)CC[C@H](O)C(C)(C)[C@@H]1CC3`: the growth in experiment [1] was 113%; in experiment [2] it was 104%; in experiment [3] it was 107%; in experiment [4], 107%; in experiment [5], 97.8%; in experiment [19], 95%. Further, the growth in [6] is 97.7%; in experiment [7] it was 101%; in experiment [8], 110%; in [9], 126%; in [10], 91.2%; in experiment [11], 110%. Also, the growth in experiment [12] is 112%; in experiment [13], 95.9%; in experiment [14], 117%; in experiment [16] it was 101%; in experiment [17], 121%; in experiment [18], 108%.

`Nc1c(O)c(S(=O)(=O)O)c(O)c2c1C(=O)c1ccccc1C2=O`: the growth in experiment [1] was 21.5%; in experiment [2], 41.2%; in experiment [3], 42.6%; in [4] it was 8.34% (active); in [5], 14.4%; in [19], 7.56% (active). The growth was 19% in experiment [6]; 59.6% in experiment [7]; 6.29% (active) in [8]; 21.4% in experiment [9]; 22.1% in experiment [10]; -0.703% (active) in experiment [11]. Besides, the growth was 42.3% in experiment [12]; 75.3% in experiment [13]; 45.9% in experiment [14]; 12.8% in experiment [15]; 61.6% in experiment [16]; 1.57% (active) in [17]. For the same compound, the growth in [18] was 35%.

`NNc1ncccn1`: the growth is 98.4% in experiment [1]; 109% in experiment [2]; 101% in experiment [3]; 112% in experiment [4]; 111% in experiment [5]; 84.6% in experiment [19]. Further, the growth in experiment [6] was 97.1%; in experiment [7], 95.7%; in [8] it was 117%; in experiment [9], 116%; in [10], 102%; in experiment [11], 118%. Moreover, the growth in [12] is 100%; in [13] it was 120%; in experiment [14] it was 103%; in experiment [15] it was 108%; in experiment [16], 105%; in experiment [17] it was 104%. In experiment [18], the growth is 108%.

For the compound `CCOC(=O)c1ccc(NC(C)=O)o1`, the growth was 105% in experiment [1]; 95% in [2]; 86.3% in experiment [3]; 87.2% in [4]; 103% in experiment [5]; 95.2% in experiment [19]. Moreover, the growth in experiment [6] was 76.2%; in experiment [7], 105%; in experiment [8], 106%; in [9] it was 111%; in experiment [10], 84.3%; in experiment [11], 107%. Also, the growth in experiment [12] is 105%; in experiment [13] it was 102%; in experiment [14], 100%; in experiment [15], 98.5%; in experiment [16] it was 105%; in experiment [17], 80.2%. In addition, the growth in [18] is 106%.

As for `OCCOc1ccc(-c2cc(-c3ccccn3)nc(-c3ccccn3)c2)cc1`, the growth is 18.5% in experiment [1]; 0.498% (active) in experiment [2]; 4.56% (active) in [3]; 0.477% (active) in experiment [4]; -1.12% (active) in experiment [5]; -18.8% (active) in experiment [19]. Further, the growth in [6] was 4.79% (active); in experiment [7], 1.56% (active); in experiment [8] it was 0.364% (active); in experiment [9], -10.2% (active); in experiment [10], -2.31% (active); in experiment [11] it was 17.3%. Further, the growth in experiment [12] was 21.4%; in experiment [13] it was 2.52% (active); in experiment [14], 15%; in experiment [15], 14.6%; in [16], -6.53% (active); in experiment [17] it was 1.35% (active). Besides, the growth in [18] is -62.5% (active).
